Screening data (PubChem)
Compounds with a hit are over-represented: about 4.8% of the library has one in this group of screens.
Calb FLC: affects C. albicans growth with fluconazole | C. albicans CaCi-2 (fluconazole-resistant clinical isolate) + fluconazole, Alamar Blue growth, 48 h | growth inhibition, % (concentration not given with the values) | 300,000 tested, 0.57% active | AID 1979;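 active = growth inhibition above about 58% in most replicates, limit read from the data, passing the limit was not always enough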;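 also: all wells also contain fluconazole at 8 µg/ml as a sub-toxic cotreatment; 0% = median of DMSO wells and 100% = median of geldanamycin control wells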
Beta cell apopt: beta cell apoptosis inhibition. INS-1E cytokine-induced death, ATP luminescence, 48 h; percent of positive-control rescue, neutral wells zero. protection from apoptosis, % (concentration not given with the values). 300,000 tested, 0.8% active;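 active = Every replicate reaches about 75%, or at least half do and their mean reaches it too, limit read from the data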;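 also: 0% = cytokine-treated negative control wells and 100% = positive control rescue; higher means more ATP so stronger rescue from cytokine killing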
CSC inhib: blocks cancer stem cells | 300,000 tested, 1.1% active | inhibition, % at 7.5 µM | cancer stem cell-like cells viability, luminescence; in the data active = inhibition above about 75%; tested in HMLE shEcad cells
Mdm2-MdmX inh: disrupts the human Mdm2-MdmX interaction; inhibition, % at 8 µM; AID 485346; SaOS-2 split-luciferase Mdm2/MdmX complementation, luminescence; O15151+Q00987; 330,000 tested, 3% active;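 active = inhibition of at least 50% at 8 µM in the primary screen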
Target sequence (O15151 whole entry, looked up): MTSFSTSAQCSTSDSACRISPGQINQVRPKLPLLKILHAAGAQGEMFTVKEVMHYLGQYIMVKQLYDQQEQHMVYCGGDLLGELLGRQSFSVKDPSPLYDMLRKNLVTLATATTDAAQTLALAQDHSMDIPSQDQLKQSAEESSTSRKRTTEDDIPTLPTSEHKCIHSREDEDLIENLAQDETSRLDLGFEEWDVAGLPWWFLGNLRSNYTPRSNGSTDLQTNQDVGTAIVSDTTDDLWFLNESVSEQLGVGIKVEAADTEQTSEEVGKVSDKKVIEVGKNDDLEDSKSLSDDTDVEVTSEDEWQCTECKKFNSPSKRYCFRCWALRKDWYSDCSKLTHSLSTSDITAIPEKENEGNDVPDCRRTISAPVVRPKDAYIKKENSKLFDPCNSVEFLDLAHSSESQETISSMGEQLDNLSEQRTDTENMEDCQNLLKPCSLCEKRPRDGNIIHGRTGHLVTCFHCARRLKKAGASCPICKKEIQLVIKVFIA
Target sequence (Q00987 whole entry, looked up): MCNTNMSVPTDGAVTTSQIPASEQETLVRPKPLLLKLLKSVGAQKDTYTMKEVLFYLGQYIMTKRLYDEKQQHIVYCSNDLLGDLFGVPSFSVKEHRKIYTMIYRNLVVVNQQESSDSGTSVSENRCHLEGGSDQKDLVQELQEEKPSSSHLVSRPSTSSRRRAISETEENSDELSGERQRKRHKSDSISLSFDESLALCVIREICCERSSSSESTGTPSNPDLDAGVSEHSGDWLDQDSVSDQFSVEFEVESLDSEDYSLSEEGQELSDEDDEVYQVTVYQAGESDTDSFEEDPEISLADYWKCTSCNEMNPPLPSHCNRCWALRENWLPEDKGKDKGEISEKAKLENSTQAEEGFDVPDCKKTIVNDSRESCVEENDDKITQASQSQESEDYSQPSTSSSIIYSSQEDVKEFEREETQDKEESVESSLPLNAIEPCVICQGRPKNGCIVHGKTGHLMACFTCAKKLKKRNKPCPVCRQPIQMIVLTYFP
MPTP inh: permeability transition pore inhibition | isolated mouse mitochondria, Ca2+ swelling absorbance, 30 min | 360,000 tested, 1.4% active | inhibition, % at 10 µM;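 active = inhibition of 50% or more, scaled per plate between neutral and stimulator controls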;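 also: 0% = DMSO wells given calcium and 100% = 1 mM EGTA wells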
* = called active by the depositor; ? = inconclusive; . = not tested or not shown; + = active, no number.

SMILES	Calb FLC	Beta cell apopt	CSC inhib	Mdm2-MdmX inh	MPTP inh
CC1CCCCN1C(=O)c1c([N+](=O)[O-])cnn1C (stereo unspecified)	0.9	0.2	.	9.7	-0.8
COc1ccc(C2NN=C(c3c[nH]c4ccccc34)C2O)cc1 (stereo unspecified)	8.6	4.2	50.1	0.6	0.5
COc1ccc(/C=C(\C#N)C(=O)N2CCOCC2)cc1Br	45.3	-6.5	-7.9	18.5	0.2
CNC(=S)N/N=C/c1ccc(-c2ccc(Cl)c([N+](=O)[O-])c2)o1	84.7*	3.1	-1.5	2.7	-0.1
CCOC(=O)c1sc(N)c(C(=O)OC)c1C	25.3	-4.1	-3.4	-0.7	-2.5
CCC(C)Sc1ccc(-c2nc3cnccn3c2NC2CCCCC2)cc1 (stereo unspecified)	4.9	14.7	125.5*	15.2	1.9
CCCCN(C)S(=O)(=O)c1ccc(C(=O)Nc2nnc(-c3cccs3)o2)cc1	84.2*	11.2	111.0*	45.0	.
CC1(C)CC(=O)C2=C(C1)N=c1s/c(=C/c3ccc(F)c(F)c3)c(=O)n1C2c1ccc(F)cc1 (stereo unspecified)	2.8	-10.0	11.8	45.9	-0.8
Cc1cccc2cc(-c3ccccc3)c(-c3ccccc3)c[n+]12	-4.6	99.0*	11.9	.	2.3
COC(=O)c1ccc(NC(=O)c2cccnc2)cc1	-2.6	109.6*	-16.4	-10.5	0.2
COC(=O)CSc1nc(N)c2c3c(sc2n1)C(c1ccccc1)SC(c1ccccc1)C3 (stereo unspecified)	2.6	69.4	+	35.5	-3.4
COc1ccccc1/C=C1\S/C(=N/NC(=O)c2cccc(Br)c2)NC1=O	?	16.4	114.3*	49.6	15.3
COC(=O)c1c(-c2cccs2)csc1NC(=O)c1cccnc1	94.8*	7.8	-0.7	-21.7	1.8
COc1ccccc1-c1csc(C(C)(NC(C)=O)c2ccccc2)n1 (stereo unspecified)	.	.	.	.	-0.1
Cc1nc(-c2ccccc2)sc1C(=O)/C=C/c1ccc(Cl)cc1	-1.7	2.1	94.1*	34.7	4.9
O=C(CNC(=O)c1cccs1)Nc1ccc2c(c1)OCCO2	-5.5	-5.0	32.7	-115.9	0.9
Cc1nn(Cc2cccc(F)c2)c(C)c1NC(=O)c1ccc(COc2ccccc2Cl)cc1	-5.1	16.3	101.3*	49.0	-1.3
CN1/C(=C\C=C2/SC(=S)NC2=O)C(C)(C)c2ccccc21	1.2	99.1*	42.7	22.5	23.0
O=[N+]([O-])c1cccc(-c2csc(Nc3ccccc3)n2)c1	-28.8	10.2	94.4*	-80.0	3.4
Cc1ccc([N+](=O)[O-])c(OCCN2CCCCCC2)c1	-29.7	78.8*	-1.4	-1.6	0.5
COC(=O)c1cc(O)cc(OC)c1C(=O)c1c(O)cc(C)cc1O	12.3	.	18.3	-13.7	-1.2
COC(=O)c1ccc(N)c(N=CC2=C(O)CC(C)(C)CC2=O)c1	-2.4	-0.2	7.0	6.4	-1.7
Cc1oc(/N=C/c2ccccc2)c(C#N)c1C	1.0	165.3*	99.3*	11.1	-1.0
O=C(N/N=C/c1ccc2c(c1)OCO2)c1ccc(COCC(F)(F)C(F)F)cc1	3.7	2.9	82.6*	11.1	1.3
O=C1CC(c2cccc([N+](=O)[O-])c2)c2cc3c(cc2N1)CCC3 (stereo unspecified)	0.9	9.7	41.1	31.3	3.6
SMILES	Calb FLC	Beta cell apopt	CSC inhib	Mdm2-MdmX inh	MPTP inh
COc1cc(/C=C(\C#N)c2nc3ccccc3s2)cc([N+](=O)[O-])c1O	87.9*	.	.	9.4	36.2
Cc1cn(CC(=O)N2CCN(c3ccccn3)CC2)c(=O)[nH]c1=O	.	.	.	.	-0.2
CC1(C(=O)Nc2cccc(Oc3ccccc3)c2)CCN1C1Cc2ccccc2C1 (stereo unspecified)	.	.	.	.	0.6
Cc1cc(NC(=O)/C=C/c2ccc(Cl)cc2)no1	-1.8	2.0	78.1*	-11.8	1.2
O=C(CCS(=O)(=O)Cc1ccccc1)Nc1nnc(C(F)(F)F)s1	82.9*	-4.2	.	6.6	-0.3
Cc1nc2sccn2c(=O)c1CCN1CCC(=C(c2ccc(F)cc2)c2ccc(F)cc2)CC1	.	-1.6	79.3*	36.8	-2.5
CCCCCc1c(-c2ccccc2F)ncn1CCc1ccccc1OC	.	.	.	.	4.2
O=c1cc(NS(=O)(=O)c2ccccc2)nc(SCc2ccc(Cl)cc2)[nH]1	.	5.3	88.0*	.	3.4
